From PubChem
NPR1 activator: GC-A (human) enzyme activation | activation, % at 10 µM | HEK293 GC-A cells, cGMP TR-FRET, EC30 ANP; 0% at EC30 ANP, 100% saturating ANP | actives 0.14% (n = 370,000) | P16066; in the data active = activation above about 40%
V-ATPase pH: alters yeast V-ATPase proton transport; response, % at 10 µM; actives 0.37% (n = 350,000); S. cerevisiae, pHLuorin cytosolic pH fluorescence; in the data active = response mostly above about 7.3%, no sharp cut-off; inactive = mostly below about 5.4%; note: actives read high
Rev-erbA mod: modulators of human Rev-erb alpha DNA binding; Rev-erbα–FITC-DNA binding, fluorescence polarization, 90 min; AID 1259318; activity, % at 10 µM; actives 0.79% (n = 370,000);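 active = activity above about 14%, limit read from the data; passing the limit was not always enough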;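 note: 0% = DMSO wells with 35 nM protein and 100% = DMSO wells with 750 nM protein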
NPR2 activator: GC-B (human) receptor activation | P20594 | HEK293-GC-B cells, CNP EC30, cGMP TR-FRET; 0% at EC30 CNP, 100% saturating CNP | activation, % at 10 µM | actives 0.11% (n = 370,000) | AID 1920062;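 active = activation at 10 µM reaching about 35% in either raw or pattern-adjusted values, limit read from the data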
PG9 binder: binds the HIV-1 gp120 antibody PG9; TR-FRET gp120-PG9 antibody binding; inhibition, % at 6.7 µM; actives 0.43% (n = 360,000); in the data active = inhibition above about 8.5%
Rev-erbA confirm: Rev-erb alpha (human) modulation, hit confirmation | shares compounds with Rev-erbA mod | actives 61% (n = 3,000) | Rev-erb alpha FITC-DNA binding, fluorescence polarization, 90 min | AID 1259319 | activation, % at 25 µM;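 active = activation at or above a set limit, or at least 3 SD above the negative control mean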;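 note: 0% = 35 nM protein with DMSO and 100% = 750 nM protein high control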
RORg DNA counter: counter-screen for Rev-erb alpha modulators: RORgamma DNA binding. shares compounds with Rev-erbA mod. purified RORgamma protein-FITC-DNA binding, fluorescence polarization. IC50, µM. actives 8% (n = 910);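 active = Compounds whose fitted half-maximal concentration for disrupting protein-DNA binding is below 10 micromolar; the record names Rev-erb in its text, so the target is in doubt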
Numbers without * were called inactive; i = inactive; . = no result shown. Hits are enriched below; roughly 1.6% of the tested compounds scored in any of these assays.

SMILES	NPR1 activator	V-ATPase pH	Rev-erbA mod	NPR2 activator	PG9 binder	Rev-erbA confirm	others
Cc1cccc(Cl)c1NC(=S)NN	2.7	-1.7	2.0	6.1	-2.8	.
CCCC/C=C1/[C@@H](c2ccc(Cl)cc2)N(Cc2ccc3c(c2)OCO3)C2=N[C@@H](c3ccccc3)CC(=O)N21	3.7	.	7.0	4.9	.	.
CCCCNS(=O)(=O)/C=C/c1ccc(OC)cc1CNC(=O)OC(C)(C)C	-4.5	.	7.7	3.6	.	.
CCCCCCCCN1C(=O)[C@@H](CC(=O)N2CCCCC2)C[C@@]2(C(=O)OC)C1=C[C@H](C(C)C)O[C@@H]2C1CC1	-2.4	.	1.8	-3.9	.	.
Cc1c(Cc2ccc3c(c2)OCO3)sc(NC(=O)c2ccc3ccccc3c2)c1C(N)=O	3.1	.	22.7*	4.8	-0.1	2.0
CC1=C(C(=O)OC2CCCCCCC2)C(c2cc3c(cc2Br)OCO3)CC(=O)N1 (stereo unspecified)	-1.5	-0.9	22.8*	-2.2	1.2	29.6*
COC(=O)[C@]12C[C@H](CC(=O)N3CCN(C(=O)C4CC4)CC3)C(=O)N(Cc3cccc4ccccc34)C1=C[C@H](C1CCCC1)O[C@@H]2C	-4.2	.	0.5	-7.2	.	.
CCOc1cccc2cc(-c3cn4cc(C)ccc4n3)c(=O)oc12	1.2	0.5	53.0*	-2.1	2.6	24.5*
CCCCN1CC(=O)N2[C@H](C[C@@]3(n4ccc5ccccc54)c4ccccc4N(S(=O)(=O)c4ccccc4)[C@@H]23)C1=O	0.7	.	10.0	9.4	.	.
COC(=O)[C@]12C[C@H](CC(=O)N3CCN(C(=O)C4CC4)CC3)C(=O)N(CCc3ccc(OC)c(OC)c3)C1=C[C@H](COCc1ccccc1)O[C@@H]2C	7.4	.	16.5	3.3	.	.
CC(=O)N(C(C)=O)N1C(=O)c2cccc3c(N4CCOCC4)ccc(c23)C1=O	-0.5	-3.7	17.3*	-0.9	-5.5	17.5
Brc1cc2c(cc1-c1nc3ccccc3s1)OCO2	-1.6	0.2	27.5*	1.5	1.7	13.0
COC(=O)c1cc(COc2ccc3c(c2)oc(=O)c2ccccc23)c(C)o1	-6.3	-1.1	28.9*	-2.2	1.6	23.6*
O=C1CCC[C@H]2C[C@H](NCc3cccs3)CC[C@]23CCCN13	2.0	.	-2.4	-3.0	.	.
COc1ccc(S(=O)(=O)N2CCCCCC2)cc1C(=O)Nc1cc(C)ccn1	4.5	2.0	1.6	2.9	1.9	.
Cc1ccc(N2C(=O)c3cccc4c(N)ccc(c34)C2=O)c2cccnc12	2.8	-0.5	125.7*	-11.4	-0.8	131.2*
Cc1cc(NC(=O)c2ccc(S(=O)(=O)N3CCOCC3)cc2)nc2c1c(=O)oc1ccccc12	4.3	.	36.2*	0.5	-1.5	16.3
CC1=C2NC(N)=[N+](Cc3ccc4c(c3)OCO4)CC2NOC1 (stereo unspecified)	-0.4	.	0.9	2.4	.	.
O=S(=O)(c1ccc(Br)cc1)N1CCN(c2cc(-c3ccccc3)nc3ncnn23)CC1	-7.4	7.9	30.1*	-15.0	.	26.1*
CN(C)c1ccc(/C=C(\C#N)C(=O)OCC(=O)N(C)C2CCS(=O)(=O)C2)cc1 (stereo unspecified)	-4.1	-6.8	20.0*	-4.2	-7.3	16.3*
Brc1nc(-c2ccccc2)nc(-c2ccccc2)c1Br	-15.9	1.9	64.7*	-17.9	-0.4	685.1*	RORg DNA counter=i
CC1CCCN(S(=O)(=O)c2ccc(C(=O)Nc3ccccc3-c3nc4ccccc4[nH]3)cc2)C1 (stereo unspecified)	0.7	-1.9	39.5*	-3.0	0.7	1.7
COc1ccc(N2CCN(C(=O)CCCCCn3c(=S)[nH]c4cc5c(cc4c3=O)OCO5)CC2)cc1	.	-3.8	.	.	.	.
CCOc1ccc(NC(=O)NC2CC(=O)N(c3ccc(OC)cc3)C2)cc1 (stereo unspecified)	3.1	2.1	-0.1	2.7	-0.7	.
O=c1[nH]c(=O)c2[nH]c(=O)n(-c3ccccc3)c2[nH]1	-0.2	-7.2	-2.2	-3.9	-1.9	.
SMILES	NPR1 activator	V-ATPase pH	Rev-erbA mod	NPR2 activator	PG9 binder	Rev-erbA confirm	others
O=C(NCCc1ccccc1)OCc1cn(Cc2cc(F)ccc2F)nn1	1.8	.	1.9	0.8	.	.
O=C(Nc1cccc(-c2ccc(N3CCOCC3)nn2)c1)c1ccc(Cl)cc1	8.0	-4.9	0.0	2.0	3.0	.
O=C(NCCc1ccccc1)c1ccc2c(c1)S(=O)(=O)c1cc(Cl)ccc1C2=O	3.2	2.4	67.8*	8.1	-3.3	63.4*	RORg DNA counter=>40
CCCCNC(=O)c1cc2nc3c(c(C(F)(F)F)n2n1)CCc1ccccc1-3	8.4	-1.8	30.0*	3.3	-0.1	6.9
O=C(CSc1nc2ccccc2n1Cc1ccccc1Cl)NN=C/C(Br)=C/c1ccccc1	0.5	.	-4.8	9.8	.	.
CCOC(=O)C1CCN(C(=O)/C(C)=C\c2ccccc2)CC1	-3.1	-0.7	-0.9	0.1	0.9	.
COC(=O)C1CN(Cc2ccc(F)cc2)CCS(=O)(=O)N1Cc1ccccc1 (stereo unspecified)	-3.0	.	-0.9	-5.5	.	.
CCn1c(=O)n2n(c1=O)[C@H]1C[N+](Cc3ccc4c(c3)OCO4)=C(N)NC1=C(C)C2	2.6	.	9.1	-1.9	.	.
O=c1[nH]c(=S)c2[nH]c(=S)n(-c3ccccc3)c2[nH]1	-1.9	-4.6	15.2*	2.3	-2.7	0.4
Cc1cc(Br)cn2c(Cc3ccccc3)c(-c3ccc(Cl)cc3)nc12	13.5	.	25.4*	20.7	1.0	12.4*
COc1ccc(C2C(C#N)=C(N)Oc3cc(O)ccc32)cc1 (stereo unspecified)	26.6	-0.6	-2.5	1.7	0.9	.
O=C(COC(=O)c1ccc2ccccc2c1O)Nc1ccccc1	1.9	-6.0	58.8*	3.3	0.6	27.6*
C=CCSc1ncnc2c1oc1nc3c(cc12)COC(C)(C)C3	3.3	0.5	-4.7	3.6	0.9	.
COC(=O)c1c(NC(=O)c2ccccc2)sc(C(N)=O)c1C	7.5	1.3	16.7	4.0	0.5	.
CC(C)[C@H](NC(=O)OC(C)(C)C)C(=O)N1CCC(Oc2cccnc2)CC1	3.2	.	-0.5	0.1	.	.
Fc1ccccc1-c1n[nH]c(=S)n1N=Cc1ccc(OCc2ccccc2)cc1	-2.9	.	-6.6	1.4	.	.
O=C(NC1CCCCN(Cc2cccc(F)c2)C1=O)c1cccc(F)c1 (stereo unspecified)	-0.5	.	4.0	1.3	.	.
O=C(NCCc1ccccc1F)c1ccc2c(c1)ncn2C1CCCCC1	1.2	.	-0.7	0.5	.	.
COc1ccc(C(C)(C)C)cc1NC(=O)COC(=O)c1cc(SC)ccc1Cl	-7.7	0.5	-3.4	-8.3	-2.0	.
COc1ccc2c(=O)c3c(=O)n(CCc4ccccc4)c(C)nc3oc2c1	1.1	1.1	-0.2	0.5	-1.3	.
